The supplement of paper PMC6555819

Experiments:
Assay in all cases: PBM binding z-score (relative to random genomic background probes); higher = stronger binding; sequences stand for … in GC…GCGATTGACAGCGTAGAATGAAGG
[1] = test system: RARb homodimer (NR concentration 270 nM)
How it was run: (§1)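 For binding z-scores, the reference was random background probes on custom Agilent 4×180K protein-binding microarrays. These arrays were incubated 1 h with ligand-free nuclear receptor dimers in PBS pH 7.4, 2% milk, 0.02% Triton X-100, 1 mM DTT, 0.2 mg/mL BSA and 0.4 mg/ml salmon testes DNA. Fluorescence was scanned after antibody detection of each partner (one per run) and regression-normalized.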

[2] = test system: RARg:RXRa (NR concentration 270 nM, RXRa partner concentration 90 nM)
How it was run: as §1

[3] = test system: RARg homodimer (NR concentration 270 nM)
How it was run: as §1

[4] = test system: RXRa DBDmut IVT, anti-RXR (DBD mutation: RXRa K156A/R161A, NR concentration 90 nM)
How it was run: as §1

[5] = test system: RXRa homodimer (NR concentration 180 nM)
How it was run: as §1

[6] = test system: THRa:RXRa (NR concentration 90 nM, RXRa partner concentration 90 nM)
How it was run: as §1

[7] = test system: THRa homodimer (NR concentration 90 nM)
How it was run: as §1

[8] = test system: VDR homodimer (NR concentration 270 nM)
How it was run: as §1

| Sequence | PBM binding z-score [1] | PBM binding z-score [2] | PBM binding z-score [3] | PBM binding z-score [4] | PBM binding z-score [5] | PBM binding z-score [6] | PBM binding z-score [7] | PBM binding z-score [8] |
| --- | --- | --- | --- | --- | --- | --- | --- | --- |
| ATATGTAGGTTAGCTGGGGTTATTCAGACTAGGC | 1.42 | 1.54 | 0.961 | 0.972 | 2.43 | 4.32 | 1.11 | 1.65 |
| ATATGTAGGTTATCAGGTCATTCAGTTTGCGCAT | 3.6 | 3.19 | 2.93 | 1.91 | 3.12 | 3.72 | 3.81 | 3.81 |
| TGAATGAGGTTGTAAGATCAGGGAACGTTGCAAA | -0.435 | -0.0347 | 0.0621 | -0.583 | 0.396 | 0.192 | -0.364 | -0.21 |
| CCTAGTTGGTCAGGAGGTCATACACCGGATATGA | 3.79 | 4.56 | 3.35 | 0.572 | 4.2 | 3.23 | 1.8 | 2.73 |
| AGAACGAGGGCACGCTGTGTTGATAGCAGAGTAG | 1.05 | 1.82 | 2.12 | 1.76 | 1.23 | 1.53 | -0.0988 | 0.651 |
| CCTTACAGGTCACTGACAGGTTATAGCATTTGGA | 3.83 | 5.94 | 5.46 | 2.62 | 4.91 | 3.28 | 0.808 | 1.41 |
| CCCAGTTGGTCAAGGTCACACACGCTATAGGTAC | 4.34 | 4.75 | 4.74 | 2.13 | 4.74 | 4.16 | 4.46 | 4.2 |
